# Data as given in publication PMC5540273 (PLoS ONE, 2017).
# Legend:
# Conditions in all cases: concentration: 1 μM, replicates: in singlicate; n = 1
# MYO3B = tested on: MYO3B
# NDR1 = tested on: T1, NDR1
# T1 construct: gene STK38
# NDR2 = tested on: NDR2
# NEK10 = tested on: NEK10
# NEK11 = tested on: NEK11
# NEK1 = tested on: NEK1
# NEK2 = tested on: NEK2
# NEK3 = tested on: NEK3
# NEK4 = tested on: NEK4
# NEK5 = tested on: NEK5
# 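Further: KINOMEscan kinase panel screen.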
Compound,%Inh (MYO3B),%Inh (NDR1),%Inh (NDR2),%Inh (NEK10),%Inh (NEK11),%Inh (NEK1),%Inh (NEK2),%Inh (NEK3),%Inh (NEK4),%Inh (NEK5)
CSc1ccc(-c2cc3ncnc(SCC(=O)O)c3s2)cc1,1%,1%,0%,26%,0%,2%,0%,31%,0%,0%
O=C(NCCCN1CCOCC1)c1cccc(Nc2nccc(Nc3ccc(Oc4ccccc4)cc3)n2)c1 [GW663929],0%,40%,41%,0%,13%,11%,6%,5%,0%,24%
Cc1nnc(-c2ccc3ncc(-c4ccc(S(C)=O)cc4)n3c2)o1 (stereo not shown),0%,0%,0%,0%,0%,0%,12%,36%,0%,0%
CC(=O)Nc1ccc(COc2ccc(Nc3ccnc4cc(-c5ccccn5)ccc34)cc2)cc1.Cl [GW440148],2%,20%,37%,3%,0%,0%,8%,6%,0%,10%
c1ccc(-c2n[nH]cc2-c2ccnc3ccccc23)nc1 [GW271431],0%,17%,0%,8%,0%,0%,2%,14%,3%,22%
N#Cc1ccc(-c2cc(-c3c[nH]nc3-c3ccccn3)ccn2)cc1 [GW693028],0%,14%,0%,11%,5%,0%,0%,8%,20%,5%
Fc1ccc(-c2nn3c(OCC(F)(F)F)cccc3c2-c2ccncc2)cc1 [GW514784],0%,11%,44%,11%,44%,2%,8%,0%,0%,2%
Cc1ccc(NC(=O)c2ccnc(N3CCN(C)CC3)c2)cc1-c1ccc(C(=O)NCC2CC2)cc1 [GW775604],22%,27%,0%,0%,0%,20%,0%,20%,0%,0%
COc1ccc(Nc2nccc(N3CCC(NC(=O)Nc4cc(C)ccc4C)C3)n2)cc1 (stereo not shown) [GSK1379741],0%,7%,0%,1%,20%,0%,0%,0%,0%,6%
Cn1cc(-c2ccc3c(c2)CCN3C(=O)Cc2ccccc2Cl)c2c(N)ncnc21 [GSK2608885],33%,21%,0%,0%,0%,0%,79%,0%,5%,7%
COc1cc2c(cc1OCCN1CCN(C)CC1)ncc1c3ccc(C#N)cc3[nH]c21,0%,52%,0%,15%,0%,0%,48%,33%,0%,0%
COc1ccc(COc2cc(-n3cnc4ccccc43)sc2C(N)=O)cc1 [GSK1024304],0%,6%,0%,19%,0%,0%,0%,0%,0%,7%
O=C(NOCC1CC1)c1ccc(F)c(F)c1Nc1ccc(I)cc1Cl,0%,0%,0%,0%,0%,0%,0%,26%,0%,0%
COc1cc2c(cc1OC[C@@H](O)CO)ncc1c3ccc(C#N)cc3[nH]c21,0%,62%,15%,18%,0%,0%,23%,37%,0%,0%
NS(=O)(=O)c1cccc(-c2ccc3nccc(-c4cccc(S(N)(=O)=O)c4)c3c2)c1 [GW867253],0%,41%,19%,20%,8%,0%,0%,29%,0%,7%
NCC(NC(=O)c1cc(-c2cn[nH]c2)c(-c2ccnc3[nH]ccc23)s1)c1ccccc1.O=C(O)C(F)(F)F.O=C(O)C(F)(F)F (stereo not shown) [GSK1325775],0%,65%,70%,50%,15%,72%,43%,7%,0%,57%
